# High-throughput results as filed in PubChem BioAssay.
# PfHsp40 yeast – rescue of PfHsp40-mediated yeast toxicity; S. cerevisiae expressing PfHsp40, growth rescue, ATP luminescence; growth rescue, % at 12.5 µM; actives 0.68% (n = 340,000); in the data active = growth rescue above about 28%, passing the limit was not always enough;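 note: yeast W303a lacking pdr1 and pdr3 grown in galactose medium; growth measured after three days at 30 °C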
# PrPC surface inh – reduces human prion protein on the cell surface | inhibition, % at 13.8 µM | cell surface PrPC, TR-FRET read-out | P04156 | actives 0.43% (n = 370,000) | AID 720596; in the data active = inhibition above about 24%; note: 0% = median of the test wells and 100% = reference compound wells
# ugtP null kill – growth inhibition of S. aureus ugtP deletion strain; growth inhibition, % (test concentration not listed); S. aureus RN4220 ugtP deletion, OD600 growth, 16 h; actives 0.54% (n = 330,000); in the data active = growth inhibition above about 68%;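 note: plate controls were untreated wells for no effect and antibiotic for full effect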
# Sa RN4220 lethal – S. aureus RN4220 growth inhibition | OD600, 16 h | inhibition, % (concentration not given with the values) | actives 0.33% (n = 330,000) | AID 1259311; in the data active = inhibition above about 85%;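 note: plate controls were untreated cells for no effect and reference antibiotic for full effect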
# VHR inh abs – blocks human VHR1 dual specificity phosphatase; P51452; recombinant VHR phosphatase, pNPP absorbance; inhibition, % at 13.3 µM; actives 0.52% (n = 290,000); AID 1654; in the data active = inhibition above about 50%
# Target sequence (P51452 whole entry, looked up): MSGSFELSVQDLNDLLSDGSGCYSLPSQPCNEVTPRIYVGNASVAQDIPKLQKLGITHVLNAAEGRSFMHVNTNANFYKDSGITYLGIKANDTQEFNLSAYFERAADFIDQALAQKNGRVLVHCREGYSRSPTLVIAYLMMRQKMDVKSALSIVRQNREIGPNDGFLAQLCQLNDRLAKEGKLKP
# * marks the source's active call; other numbers are inactive results; nt = no result given. Shown are actives, neighbours in structure and some others; about 1.8% of the full set was active somewhere.
SMILES,PfHsp40 yeast,PrPC surface inh,ugtP null kill,Sa RN4220 lethal,VHR inh abs
O=C1C2C(C(=O)N1N=Cc1cc([N+](=O)[O-])ccc1O)C1C=CC2C12CC2 (centres undefined),nt,nt,81,93*,nt
Cc1cc(/C=N/n2c(COc3ccccc3C)nc3ccccc3c2=O)c(O)c([N+](=O)[O-])c1,57*,1,nt,nt,-12
CCOC1OC(C(N)=O)=CC(C2CCCCC2)C1CCCO (centres undefined),nt,nt,0,4,nt
COc1ccc(NC(=S)N/N=C2\CC(C)(C)Oc3ccc(O)cc32)cc1,39*,7,nt,nt,30
CCn1nc(C)c(CN2CCC(Oc3ccc(C(=O)N4CCCC4)cc3)CC2)c1C,0,4,10,0,57*
Cc1c(C(=O)NC2CCOC2)oc2c(F)cccc12 (centres undefined),0,-2,-1,4,53*
O=C(Nc1ccccc1)C1=CC(C2CC2)CC(OCc2ccc(CO)cc2)O1 (centres undefined),nt,nt,3,1,nt
CCCCC(=O)OCc1c(-c2cccc(OC)c2)ncc2ccccc12,2,-5,86*,7,nt
CCN1CCN(C(=O)NC(C(=O)NC2C(=O)N3C(C(=O)O)=C(CSc4nnnn4C)CSC23)c2ccc(O)cc2)C(=O)C1=O (centres undefined),nt,nt,100*,101*,nt
Cc1cc(/C=C2\SC(=S)N(C)C2=O)c(C)n1-c1ccc(O)cc1,450*,-9,50,-6,17
CC1(C)c2ccccc2-n2c1cc1oc(=O)cc(O)c1c2=O,60*,5,nt,nt,25
O=[N+]([O-])c1ccc(N(CCO)CCO)c2c1no[n+]2[O-],nt,-22,nt,nt,nt
Cc1ccc(C(C)C)cc1NC(=O)Nc1ccc([N+](=O)[O-])cc1,151*,6,nt,nt,7
O=C(NN=Cc1ccncc1)c1cccc(S(=O)(=O)Nc2ccc(Cl)cc2)c1,nt,nt,7,8,nt
Fc1cccc(C[n+]2csc3ccccc32)c1,-2,2,96*,43,13
Cc1ccc(NC(=O)Cn2ncc3c([nH]c4ccccc43)c2=O)cc1Cl,-2,5,1,8,58*
CCCCCCOC(=O)C[N+](C)(C)CCOC1CC2CCC1(C)C2(C)C (centres undefined),1,0,34,6,-13
N#CCCn1cc(C=C2NC(=S)N(c3ccccc3)C2=O)c(-c2ccc(-c3ccccc3)cc2)n1,nt,nt,6,2,nt
Cc1ccc(S(=O)(=O)N2[C@@H](c3ccc(C(C)(C)C)cc3)C(C(=O)O)=CC[C@H]2c2ccc(Cl)c(Cl)c2)cc1,3,-4,95*,100*,nt
CC(=NNC(=O)c1ccco1)c1ccc(NC(=O)c2ccc(F)cc2)cc1,nt,nt,5,0,nt
CSc1nnc(-c2ccncc2)n1N=Cc1cn(-c2ccccc2)nc1-c1ccc(Cl)cc1,nt,nt,-19,11,nt
COC(=O)C1=C(c2ccc(OC(F)(F)F)cc2)CC2CCC1N2C(=O)NCc1cccc2ccccc12 (centres undefined),nt,nt,2,-14,nt
COc1ccc(C=NNc2ncnc3c2[nH]c2ccccc23)c(OC)c1OC,nt,nt,5,1,nt
Cc1cc(NC(=O)CSc2cc(C)c3ccccc3n2)no1,0,11,4,3,nt
CN(C)c1ccc(C=c2c3ccccc3n3c2c2ccccc2[n+]3C)cc1,2,-102,nt,nt,nt
SMILES,PfHsp40 yeast,PrPC surface inh,ugtP null kill,Sa RN4220 lethal,VHR inh abs
O=c1oc2ccc3ccccc3c2cc1-c1nnc(-c2ccccc2)o1,4,-1,-19,6,11
O=C1C(=C(I)I)c2ccccc2-c2ccccc21,0,4,nt,nt,nt
CCn1cc(/C=C(\NC(=O)c2ccc(OC)c(OC)c2)C(=O)N2CCN(C)CC2)c2ccccc21,1,-13,-2,4,57*
COc1ccc(NC(=O)C2CCCN2S(=O)(=O)c2cccc3nsnc23)c(OC)c1 (centres undefined),3,nt,0,-1,60*
CN(CCOc1ccc(Cl)c(Cl)c1)Cc1ccccc1,36*,2,18,5,10
CCC(C(=O)O)n1cnc2scc(-c3ccc(C)c(C)c3)c2c1=O (centres undefined),-2,0,-1,-2,-18
COc1ccccc1/C=C\C(=O)NCC(=O)N/N=C/c1ccc(O)cc1O,2,-5,nt,nt,56*
Cc1ccc(-n2nc3cc(C)c(NC(=S)NC(=O)/C=C/c4ccco4)cc3n2)cc1,0,18,28,-1,20
O=C1C(=O)N(CCCN2CCOCC2)C(c2ccc(F)cc2)/C1=C(/O)c1ccccc1 (centres undefined),63*,2,-3,2,-5
CCC(=NNC(=O)C1CCCC1)c1cccc(Br)c1,nt,nt,8,10,nt
Oc1ccc(C=NNc2ncc(Br)cn2)c(O)c1,nt,nt,-7,8,nt
O=C(N/N=C1/CC2CCC1C2)c1cc2ccccc2cc1O (centres undefined),33*,-4,nt,nt,19
O=C(NN=Cc1cccc(Oc2ccccc2)c1)c1cccc(O)c1,nt,nt,9,2,nt
Cc1nc(N2CCN(C(=O)c3ccco3)CC2)c2c3c(sc2n1)CC(C)CC3 (centres undefined),192*,20,-6,2,12
COc1ccc(C)cc1S(=O)(=O)NCCN1CCOCC1,0,-7,12,3,31
Cc1ccc(/C=C/C(=O)Nc2nccs2)o1,6,-12,5,13,-4
COc1ccc2c(c1)C(C)=CC(C)(C)N2S(=O)(=O)c1ccc(NC(C)=O)cc1,1,9,nt,nt,-15
CN1/C(=C\C=C\C2=[N+](C)c3ccc4ccccc4c3C2(C)C)C(C)(C)c2ccccc21,nt,nt,nt,nt,19
Brc1ccc(Cn2c(-c3ccc(Br)o3)nc3ccccc32)o1,56*,6,-7,-1,-6
C/C(C=NNC(=O)Cn1cnc2ccccc21)=C\c1ccccc1,nt,nt,4,0,nt
CC1SC(c2cccc(Cl)c2)NC1=O (centres undefined),0,-2,-8,2,13
Cc1ccc2c(c1)sc(-c1ccc(N(C)C)cc1)[n+]2C,5,-16,101*,100*,-5
COc1c(N2CCN(C(=S)NC3CC4CCC3C4)C(C)C2)c(F)cc2c(=O)c(C(=O)O)cn(C3CC3)c12 (centres undefined),0,-3,100*,100*,34
CC1=C(C(=O)Nc2cc(C(=O)N(C)Cc3ccccc3)ccc2C)SCCO1,0,-5,6,9,52*
C[C@@H]1CCCCCCCCC(=O)OCCN[C@H](C)CCCCCCCCC(=O)OCCN[C@H](C)CCCCCCCCC(=O)OCCN1,41*,nt,nt,nt,nt
Nc1nonc1-n1nnc(C(=O)NN=Cc2cccc(Cl)c2Cl)c1CN1CCCC1,nt,nt,-4,2,nt
CCOC(=O)c1cccc2c1-c1ccccc1/C2=N/O,233*,0,nt,nt,38
